Results reported in PubChem BioAssay AID1159580 (chemical genetic matrix, 2015).
Hit rate of the full screen: of about 5,500 compounds, about 2,000 (36%) were called active. Roughly 18% stayed inconclusive and do not appear here. Rule as the data show it: active = normalized growth mostly below about 0.91 (no sharp cut-off); inconclusive = no clear call, values can overlap the other calls; inactive = mostly above about 0.92. This is one part of the list.

Assay: chemical genetic growth profiling, strain panel (AID 1159580);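 also: tested at 20 µM; growth read once vehicle control cultures reached saturation at 30 °C; 1 = growth at the plate median or of vehicle wells; lower values mean less growth of the strain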
Details: growth OD

Measured: normalized growth

C=C[C@@](C)(O)CCC1C(=C)CCC2[C@@](C)(CO)CCC[C@]12C (some centres undefined)
active: S. cerevisiae deletion strains, locus YKL009W, strain mrt4, hits give low values 0.776 | S. cerevisiae deletion strains, locus YLL041C, strain sdh2, hits give low values 1.08 [resistant] | S. cerevisiae deletion strains, locus YLR262C, strain YPT6 (second series), hits give low values 0.733 | S. cerevisiae deletion strains, locus YLR357W, strain rsc2, hits give low values 1.16 [resistant] | S. cerevisiae deletion strains, locus YLR371W, strain rom2, hits give low values 1.12 [resistant] | S. cerevisiae deletion strains, locus YLR384C, strain iki3, hits give low values 1.09 [resistant] | S. cerevisiae deletion strains, locus YMR125W, strain sto1, hits give low values 1.13 [resistant] | S. cerevisiae deletion strains, locus YNL298W, strain CLA4, hits give low values 0.88 | S. cerevisiae deletion strains, locus YOR184W, strain ser1, hits give low values 0.679 | S. cerevisiae deletion strains, locus YOR231W, strain MKK1, hits give low values 0.85 | S. cerevisiae deletion strains, locus YPL106C, strain sse1, hits give low values 1.22 [resistant] | S. cerevisiae deletion strains, locus YPL241C, strain CIN2, hits give low values 1.07 [resistant] | S. cerevisiae deletion strains, locus YPR119W, strain clb2, hits give low values 1.07 [resistant]
inactive: S. cerevisiae deletion strains, locus YJR066W, strain TOR1, hits give low values 0.868 | S. cerevisiae deletion strains, locus YJR075W, strain HOC1, hits give low values 1.05 | S. cerevisiae deletion strains, locus YKL068W, hits give low values 1.02 | S. cerevisiae deletion strains, locus YKL085W, strain MDH1 (second series), hits give low values 0.994 | S. cerevisiae deletion strains, locus YKL085W, strain MDH1, hits give low values 0.994 | S. cerevisiae deletion strains, locus YKL160W, strain elf1, hits give low values 0.966 | S. cerevisiae deletion strains, locus YKL190W, strain CNB1, hits give low values 1.06 | S. cerevisiae deletion strains, locus YKR001C, strain vps1, hits give low values 1 | S. cerevisiae deletion strains, locus YKR026C, strain gcn3, hits give low values 1.08 | S. cerevisiae deletion strains, locus YKR091W, strain srl3, hits give low values 1.07 | S. cerevisiae deletion strains, locus YLL001W, strain dnm1, hits give low values 0.935 | S. cerevisiae deletion strains, locus YLL026W, hits give low values 1.03 | S. cerevisiae deletion strains, locus YLR027C, strain aat2, hits give low values 0.997 | S. cerevisiae deletion strains, locus YLR039C, strain RIC1, hits give low values 0.868 | S. cerevisiae deletion strains, locus YLR058C, strain SHM2, hits give low values 1 | S. cerevisiae deletion strains, locus YLR102C, strain apc9, hits give low values 1.05 | S. cerevisiae deletion strains, locus YLR113W, strain HOG1, hits give low values 0.891 | S. cerevisiae deletion strains, locus YLR221C, strain rsa3, hits give low values 0.982 | S. cerevisiae deletion strains, locus YLR258W, strain gsy2, hits give low values 1 | S. cerevisiae deletion strains, locus YLR268W, strain sec22, hits give low values 0.959 | S. cerevisiae deletion strains, locus YLR320W, strain mms22, hits give low values 0.98 | S. cerevisiae deletion strains, locus YLR330W, strain CHS5, hits give low values 1.05 | S. cerevisiae deletion strains, locus YLR342W, strain FKS1 (second series), hits give low values 0.883 | S. cerevisiae deletion strains, locus YLR342W, strain FKS1, hits give low values 0.999 | S. cerevisiae deletion strains, locus YLR370C, strain arc18, hits give low values 1.04 | S. cerevisiae deletion strains, locus YLR418C, strain cdc73, hits give low values 1.07 | S. cerevisiae deletion strains, locus YML016C, strain PPZ1, hits give low values 1.04 | S. cerevisiae deletion strains, locus YML032C, strain rad52, hits give low values 0.912 | S. cerevisiae deletion strains, locus YML120C, strain ndi1, hits give low values 0.974 | S. cerevisiae deletion strains, locus YML124C, strain tub3, hits give low values 1.04 | S. cerevisiae deletion strains, locus YMR058W, strain fet3, hits give low values 0.992 | S. cerevisiae deletion strains, locus YMR078C, strain ctf18, hits give low values 1.05 | S. cerevisiae deletion strains, locus YMR129W, hits give low values 1.06 | S. cerevisiae deletion strains, locus YMR205C, strain PFK2, hits give low values 0.969 | S. cerevisiae deletion strains, locus YMR223W, strain ubp8, hits give low values 0.995 | S. cerevisiae deletion strains, locus YMR231W, strain pep5, hits give low values 1.05 | S. cerevisiae deletion strains, locus YMR263W, strain SAP30, hits give low values 1.07 | S. cerevisiae deletion strains, locus YMR307W, strain GAS1, hits give low values 0.91 | S. cerevisiae deletion strains, locus YNL067W, strain RPL9B, hits give low values 0.979 | S. cerevisiae deletion strains, locus YNL071W, strain lat1, hits give low values 1 | S. cerevisiae deletion strains, locus YNL153C, strain GIM3, hits give low values 0.971 | S. cerevisiae deletion strains, locus YNL183C, strain NPR1, hits give low values 0.842 | S. cerevisiae deletion strains, locus YNL209W, strain ssb2, hits give low values 0.984 | S. cerevisiae deletion strains, locus YNL233W, strain BNI4, hits give low values 1.07 | S. cerevisiae deletion strains, locus YNL248C, strain rpa49, hits give low values 0.983 | S. cerevisiae deletion strains, locus YNL250W, strain rad50, hits give low values 0.995 | S. cerevisiae deletion strains, locus YNL271C, strain bni1, hits give low values 1 | S. cerevisiae deletion strains, locus YNL307C, strain MCK1, hits give low values 1.03 | S. cerevisiae deletion strains, locus YNL322C, strain KRE1 (second series), hits give low values 0.933 | S. cerevisiae deletion strains, locus YNR049C, strain mso1, hits give low values 1.06 | S. cerevisiae deletion strains, locus YNR052C, strain pop2, hits give low values 0.929 | S. cerevisiae deletion strains, locus YOL006C, strain TOP1, hits give low values 0.948 | S. cerevisiae deletion strains, locus YOL012C, strain htz1 1.69 | S. cerevisiae deletion strains, locus YOL147C, strain pex11, hits give low values 1.04 | S. cerevisiae deletion strains, locus YOR001W, strain rrp6, hits give low values 0.986 | S. cerevisiae deletion strains, locus YOR061W, strain CKA2, hits give low values 0.955 | S. cerevisiae deletion strains, locus YOR069W, strain VPS5, hits give low values 1.02 | S. cerevisiae deletion strains, locus YOR070C, strain gyp1, hits give low values 0.982 | S. cerevisiae deletion strains, locus YOR080W, strain dia2, hits give low values 1.01 | S. cerevisiae deletion strains, locus YOR083W, strain WHI5, hits give low values 0.939 | S. cerevisiae deletion strains, locus YOR106W, strain vam3, hits give low values 0.933 | S. cerevisiae deletion strains, locus YOR136W, strain idh2, hits give low values 1.01 | S. cerevisiae deletion strains, locus YOR144C, strain elg1, hits give low values 0.989 | S. cerevisiae deletion strains, locus YOR265W, strain rbl2, hits give low values 1.03 | S. cerevisiae deletion strains, locus YOR270C, strain vph1, hits give low values 0.839 | S. cerevisiae deletion strains, locus YOR290C, strain snf2, hits give low values 0.916 | S. cerevisiae deletion strains, locus YOR316C, strain cot1, hits give low values 1.06 | S. cerevisiae deletion strains, locus YPL051W, strain arl3, hits give low values 0.935 | S. cerevisiae deletion strains, locus YPL078C, strain atp4, hits give low values 0.939 | S. cerevisiae deletion strains, locus YPL240C, strain hsp82, hits give low values 1.06 | S. cerevisiae deletion strains, locus YPL256C, strain CLN2, hits give low values 0.915 | S. cerevisiae deletion strains, locus YPR141C, strain kar3, hits give low values 1.07 | S. cerevisiae deletion strains, locus YPR163C, strain tif3, hits give low values 0.977 | S. cerevisiae deletion strains, locus YPR167C, strain met16, hits give low values 1.01 | S. cerevisiae deletion strains, strain wtn01, hits give low values 0.945 | S. cerevisiae strains, strain wild type, hits give low values 1
